# Data from the supplement of paper PMC12632987.
# The full ranking holds about 1,800 sequences; the median of “median log2 fold change of GCK-ALFA target abundance (FLAG IP / Myc IP barcode read proportion)” is about 0.14, and the lowest 2% start at about -0.84. The entries come from a sample that favours the lowest values as a whole.
# T1: TRAF2, Q12933
# T1 chain: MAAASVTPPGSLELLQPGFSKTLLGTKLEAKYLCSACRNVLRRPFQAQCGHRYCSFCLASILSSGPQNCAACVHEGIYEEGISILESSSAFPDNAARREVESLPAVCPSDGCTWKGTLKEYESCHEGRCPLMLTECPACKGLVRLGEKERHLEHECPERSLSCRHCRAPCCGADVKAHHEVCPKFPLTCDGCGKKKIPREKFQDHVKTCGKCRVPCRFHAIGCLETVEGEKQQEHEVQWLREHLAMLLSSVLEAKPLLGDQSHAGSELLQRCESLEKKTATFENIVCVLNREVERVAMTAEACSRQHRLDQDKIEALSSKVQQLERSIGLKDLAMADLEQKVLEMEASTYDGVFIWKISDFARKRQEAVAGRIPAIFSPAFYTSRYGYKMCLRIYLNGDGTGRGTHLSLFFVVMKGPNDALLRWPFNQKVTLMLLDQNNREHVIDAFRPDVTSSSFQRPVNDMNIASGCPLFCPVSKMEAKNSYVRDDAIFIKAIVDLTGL
# B1: traf2_out_17_60_1760 (protein)
# chain: GPEERKKELAEEARRKIEEARRLVEEVRKKLEAGTLTADEAMDYLVELSEKRRELRRLAEELRAEGPEFEPLIEELERAIEEVERTMNEVGKELERLLAA
# B2: traf2_out_6_3_2512 (protein)
# chain: EEEEERKRNEEALEEAAEMSLETIKIAAETTLKELEKAVEDPNATETDFLAYKSSLNLLLEIMKKHAEKHPEEKEEAEKFIEEMKKKLEELEKEWKKKRA
# B3: traf2_out_20_3_2213 (protein)
# chain: DELVAAVREQLAKIRELLEQARPRLAPEDYARLNALLARAEEALETDPSDALVALSELRRALLELAERARAAGDEELAKLLEEAAEAANKAANLVMQLLE
# B4: traf2_out_17_162_1579 (protein)
# chain: SELEEKLKELEEKLKELEKELKRFKEELKNLENKSKEELTDLLVEVSEARREALQLAEELKKLEKEIGEEKAKELIEKAEEIAEEFQRIANEIYKELLKK
# B5: traf2_out_6_156_2416 (protein)
# chain: MVEEILKEALEKVKELIKELAKAPESKKIQYISKIAGTAYRALQKLREAGASLEEIEEFAKRFLEETKKLAKEAGLPEDTINLLLSALQAVFDVAIAEAK
# B6: traf2_out_6_3_2523 (protein)
# chain: SEESLREDARRVLEGMGITTAEQLRRLVRAEVNAVRRLVSRPDTDEADLAGAESVLALAEAVVDVAAEELPDLTEEQVAELRALIEEARKLVEEKRAELA
# B7: traf2_out_17_178_1720 (protein)
# chain: SKEEYRKKISELTDKLIDLAEAAAARLLALARAEGTLSPEELAALEAARRRGSPNDTLALMRRVAPRLRSAAEAEALLADFEAQSKALAKEIAELYEKYE
# B8: traf2_out_13_95_1103 (protein)
# chain: SEETAKKIMEVADKMLDKVEELLEKLLEKAKKAGKLEEEIEKALHLARYQSINEAIHLLKELAKKYPEFKEELEETIKEIEALRKQAGKEVAKIIKEEKE
# B9: traf2_out_13_95_1096 (protein)
# chain: SKELAEKIMEIADKMLDEVEKLLEELLKEAKKAGKLEEEVTEALNLARYRSINEAIHLLEELAKKHPEFKELYEKTIKEIKEIIKEAGKEVAKLIKEEKE
# B10: traf2_out_6_3_2524 (protein)
# chain: SEESLRADARKILEGMGITTAEQLRTLVTAEVNAVRQLVSRPDTDRADLAGARSVLALSRAIVDVAAETLPDLTPEQVAALRALIAAAEELIAAREAELA
# B11: traf2_out_16_104_1376 (protein)
# chain: SAATDAAFQAIIARLEAIAERAQRLANELMKLYEKASPEEKEKISDALVEVSELRRRALAAAEAVRQAQAAGGDLAEAQATLAELEARLAEAEARVEELK
# B12: traf2_out_11_169_872 (protein)
# chain: KEAEKNRKLNDFALELNDEAKEKLKEFALKLAKELGLDVEEVKKIFEENKNKSLSAVAAALIKYFKEKGKEDAAAKIEKKYEELKEEINKKTSEKIKELE
# B13: traf2_out_3_89_2287 (protein)
# chain: SEEREKKIEELRRIIDRYLKGFEKSARRVAKEMLEEGYSLDTLEGVLNASKTALVEEIRRLAKERGLSEEDIKELVEEATKRLDEIVDKILEEAKKARAE
# B14: traf2_out_19_16_1983 (protein)
# chain: AEEEAERLLAEMRRHLDEALRLAEETVANLDKLSRDELMDRLVEISELVRRAQEALQRALELLADDPERRAAIRAEYDERLDRINRLMTKIVDRLLELLK
# B15: traf2_out_11_79_931 (protein)
# chain: SEKRKELEELIKKALKLVEELIKKLKEGNISEEEFAKTIEEILELLQRAMQLALELGLSDVLVLLSEARRHVLLSRTRNLEELEKAAKYLKEALKELEKE
# B16: traf2_out_18_167_1826 (protein)
# chain: SEEAEKKINELRDKLIEYSEIRRLALAAIEALRTDPAAAEAALAAVIAALEKVPEFRPDAERLKALPREELPAALEEIAERAQRKMNEIYKEIEEIKKKA
# B17: traf2_out_6_3_2531 (protein)
# chain: DRESLLADARKVLENMGITTAAELQRLVEAEVRAIRQLISRPDVDRADLAGARSVIALARAMVEVAAETLPDFTPEQQARLQALLAEAEELVRRREEELA
# B18: traf2_out_20_3_2095 (protein)
# chain: EELEKELEKALKEAAKLIKKAIALADPETAARLEALLKRLKAAEKLPLEDRLVALSAVRRELLALAEEARAAGREELAKLLEEAAEEVNRAMNLAYKIIE
# B19: traf2_out_9_17_2611 (protein)
# chain: SAEEEELKERLLEAIEEVLKELVEKGYITEEEAEEILKKVKELIEKGASPDEIIAEFLGMIASILLTKSNLSLPEANKIVGEAYRRLQERLEKIEKELAE
# Molecular target: T1, TRAF2, Q12933
# Assay: median log2 fold change of GCK-ALFA target abundance (FLAG IP / Myc IP barcode read proportion) (log2 ratio); each designed protein is fused to an ALFA-tag nanobody in HEK293 cells to bring the named protein to FLAG-tagged glucokinase (GCK); Myc marks an untargeted standard; higher = target protein stabilised (more abundant)
# Settings: target protein: 3xFLAG-MCP-GCK-ALFA reporter; HEK293 landing pad (RPLP)
# How it was run: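 Binders fused to an ALFA nanobody were recombined as a library into HEK293 landing-pad cells, which were induced with 2 μg mL^−1 doxycycline and then transfected to express a FLAG-tagged target and a Myc-tagged standard. After 48 h, circular RNA barcodes recovered by anti-FLAG and anti-Myc immunoprecipitation of lysates were reverse transcribed, amplified and sequenced. Each binder's target abundance is the median log2 ratio of FLAG to Myc barcode read proportions, from barcodes present at ≥10^−7 in both replicates, binders carrying ≥3 barcodes per replicate, a 10^−6 pseudocount and pooled replicates.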
row,Binder,median log2 fold change
1,B1,0.112
2,B2,0.417
3,B3,0.129
4,B4,0.462
5,B5,-0.0768
6,B6,-0.222
7,B7,0.2
8,B8,-1.3
9,B9,-0.702
10,B10,-0.125
11,B11,0.417
12,B12,0.289
13,B13,-0.239
14,B14,-0.215
15,B15,0.265
16,B16,0.154
17,B17,-0.925
18,B18,-0.0878
19,B19,0.0354
